From PubChem BioAssay
Activity calls are given as the source filed them.

Columns and labels:
[1] = test system: Plasmodium falciparum Sir2 (PF13_0152, Sir2A); assay: Plasmodium falciparum Sir2A binding compounds – biochemical, small-molecule microarray, 635 nm fluorescence, primary screen (AID 1098); conditions: fluorescence 635 nm, higher = more signal;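 further: score merges spot fluorescence intensity with its signal-to-noise ratio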
[2] = probe aDKK1 binding to arrayed compounds – biochemical, biotinylated probe, 635/667 nm fluorescence, primary screen (AID 1099); conditions: small-molecule microarray, higher = more signal;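 further: score merges 667nm spot fluorescence with signal to noise across triplicate slides; reference of the scale not given here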
[3] = probe aCHRDL2 binding to arrayed compounds – biochemical, biotinylated probe, 635/667 nm fluorescence, primary screen (AID 1100); conditions: small-molecule microarray, higher = more signal
[4] = change in splice reporter luminescence, either direction, cell-based, HEK293, spliceosome inhibition project, primary screen (AID 1101); conditions: HEK293 splicing luciferase reporter, 24 h, higher = more signal, called active from +8 up or from −8 down;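 further: HEK293 cells carrying a splicing-competent luciferase reporter gene; test concentration not given here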
[5] = biological target: Fibroblast growth factor 10 (Homo sapiens) (UniProt O15520); assay: compounds binding fibroblast growth factor 10 – biochemical, small-molecule microarray, 635 nm fluorescence, primary screen (AID 1102); conditions: FGF10 binding, fluorescence 635 nm, higher = more signal
[6] = test system: glycogen synthase kinase-3 (GSK3A per assay name; protocol says GSK3B); assay: compounds binding glycogen synthase kinase-3 – biochemical, small-molecule microarray, 635 nm fluorescence, GSK3A, primary screen (AID 1103); conditions: fluorescence 635 nm, higher = more signal; further: the record names both GSK3A and GSK3B
[7] = biological target: Epidermal growth factor receptor (Homo sapiens) (UniProt P00533); assay: compounds binding epidermal growth factor receptor – biochemical, small-molecule microarray, 635 nm fluorescence, primary screen (AID 1104); conditions: EGFR binding, higher = more signal;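 further: score merges 667 nm emission intensity with spot signal to noise over triplicate slides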
[8] = biological target: Follistatin-related protein 3 (Homo sapiens) (UniProt O95633); assay: compounds binding follistatin-related protein 3 – biochemical, small-molecule microarray, 635 nm fluorescence, primary screen (AID 1105); conditions: FSTL3 binding, higher = more signal;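 further: score merges emission near 667 nm and signal to noise per printed spot across three slides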
[9] = biological target: Dickkopf-related protein 1 (Homo sapiens) (UniProt O94907); assay: small molecules binding DKK1 protein – biochemical, small-molecule microarray, 635 nm fluorescence scan, primary screen (AID 1106); conditions: higher = more signal;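 further: score merges emission near 667 nm with signal to noise over three replicate slides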
[10] = test system: Inhibin beta A chain (activin A); assay: small molecules binding activin A – biochemical, small-molecule microarray, 635 nm fluorescence scan, primary screen (AID 1107); conditions: INHBA, higher = more signal;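 further: mouse activin A protein probed at 4.33 µg/mL on printed slides; score merges bound-protein fluorescence near 667 nm with spot signal-to-noise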

Fibroblast growth factor 10 (Homo sapiens), sequence (O15520 whole entry, looked up): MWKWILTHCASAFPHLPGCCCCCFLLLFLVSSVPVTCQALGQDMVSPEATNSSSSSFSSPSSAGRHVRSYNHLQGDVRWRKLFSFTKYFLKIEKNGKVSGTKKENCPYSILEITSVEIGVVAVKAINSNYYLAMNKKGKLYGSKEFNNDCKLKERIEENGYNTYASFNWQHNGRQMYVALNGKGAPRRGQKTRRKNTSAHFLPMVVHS
Dickkopf-related protein 1 (Homo sapiens), sequence (O94907 whole entry, looked up): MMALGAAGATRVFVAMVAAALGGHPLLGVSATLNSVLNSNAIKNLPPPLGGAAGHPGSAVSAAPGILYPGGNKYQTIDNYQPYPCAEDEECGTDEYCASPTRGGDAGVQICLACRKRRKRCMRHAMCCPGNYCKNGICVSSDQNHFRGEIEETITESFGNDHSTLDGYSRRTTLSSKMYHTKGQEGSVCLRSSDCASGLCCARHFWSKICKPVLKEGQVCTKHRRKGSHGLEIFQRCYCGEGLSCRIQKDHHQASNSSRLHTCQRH
Follistatin-related protein 3 (Homo sapiens), sequence (O95633 whole entry, looked up): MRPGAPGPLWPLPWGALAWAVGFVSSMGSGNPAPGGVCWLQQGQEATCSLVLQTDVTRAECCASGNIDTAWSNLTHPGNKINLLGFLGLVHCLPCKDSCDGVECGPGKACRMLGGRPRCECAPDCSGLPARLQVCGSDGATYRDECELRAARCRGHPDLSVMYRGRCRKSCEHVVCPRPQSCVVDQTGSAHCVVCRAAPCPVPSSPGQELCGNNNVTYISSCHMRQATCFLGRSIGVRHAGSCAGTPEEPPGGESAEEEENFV
Epidermal growth factor receptor (Homo sapiens), sequence (P00533 whole entry, looked up): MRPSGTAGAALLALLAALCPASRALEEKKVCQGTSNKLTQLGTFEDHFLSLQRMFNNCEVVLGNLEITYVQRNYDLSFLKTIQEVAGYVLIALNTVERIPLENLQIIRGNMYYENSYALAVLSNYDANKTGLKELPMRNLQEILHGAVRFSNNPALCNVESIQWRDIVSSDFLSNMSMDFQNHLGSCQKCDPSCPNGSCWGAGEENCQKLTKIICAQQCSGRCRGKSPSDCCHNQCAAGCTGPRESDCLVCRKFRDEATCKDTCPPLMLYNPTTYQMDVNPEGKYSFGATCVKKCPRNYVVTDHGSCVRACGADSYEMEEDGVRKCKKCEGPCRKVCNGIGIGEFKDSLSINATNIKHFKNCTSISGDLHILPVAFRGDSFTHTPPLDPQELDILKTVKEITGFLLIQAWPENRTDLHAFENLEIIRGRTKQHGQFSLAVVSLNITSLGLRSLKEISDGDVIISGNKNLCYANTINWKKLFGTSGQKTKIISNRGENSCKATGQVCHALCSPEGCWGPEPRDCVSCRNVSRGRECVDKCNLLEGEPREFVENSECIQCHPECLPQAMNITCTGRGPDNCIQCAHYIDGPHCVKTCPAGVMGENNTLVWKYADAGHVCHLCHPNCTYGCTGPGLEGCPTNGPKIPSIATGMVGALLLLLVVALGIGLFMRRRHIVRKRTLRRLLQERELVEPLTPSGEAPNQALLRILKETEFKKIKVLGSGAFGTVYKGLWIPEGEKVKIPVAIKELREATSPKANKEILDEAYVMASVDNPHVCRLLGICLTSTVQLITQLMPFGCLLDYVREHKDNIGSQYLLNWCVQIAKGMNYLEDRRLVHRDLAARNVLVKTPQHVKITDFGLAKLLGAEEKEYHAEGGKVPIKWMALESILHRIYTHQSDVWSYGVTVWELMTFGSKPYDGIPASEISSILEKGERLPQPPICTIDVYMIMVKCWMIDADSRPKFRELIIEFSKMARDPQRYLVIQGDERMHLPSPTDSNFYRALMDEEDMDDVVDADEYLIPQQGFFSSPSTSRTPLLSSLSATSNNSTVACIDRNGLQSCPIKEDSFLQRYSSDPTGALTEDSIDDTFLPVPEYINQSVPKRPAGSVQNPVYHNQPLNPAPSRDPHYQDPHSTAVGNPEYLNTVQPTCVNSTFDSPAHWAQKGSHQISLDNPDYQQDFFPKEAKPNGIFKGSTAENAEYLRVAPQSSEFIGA

| Compound | composite z-score [1] | composite z-score [2] | composite z-score [3] | z-score [4] | composite z-score [5] | composite z-score [6] | composite z-score [7] | composite z-score [8] | composite z-score [9] | composite z-score [10] |
| --- | --- | --- | --- | --- | --- | --- | --- | --- | --- | --- |
| C=C(/C(=C/C[C@@H](OC(=O)c1ccncc1)c1ccc(CO)o1)c1cc(C(=O)OC)ccc1OC)C(C)C | 1.32 | -0.0623 | -0.109 | 0.614 (inactive) | 1.3 | 1.14 | 0.439 | 1.13 | 0.432 | -0.0326 |
| CO[C@H]1O[C@H](CO)[C@@H](OC(=O)Nc2ccc3c(c2)OCO3)[C@H](OC(=O)Nc2ccc3c(c2)OCO3)[C@H]1OC(=O)Nc1ccc2c(c1)OCO2 | 1.49 | -0.0124 | 0.392 | -0.295 (inactive) | 1.24 | 1.33 | 0.258 | 0.878 | 0.101 | 1.14 |
| C=CC[C@@]1(C(=O)NCCN2CCOCC2)N=C(c2ccc(OCCCO)cc2)O[C@@H]1c1ccccc1CN=[N+]=[N-] | 1.02 | 1.06 | 1.3 | -1.05 (inactive) | 0.205 | 0.62 | -0.357 | 0.221 | 0.137 | 1.46 |
| O=C1O[C@H](c2ccccc2)[C@H](c2ccccc2)N2[C@H]1[C@@H](C(=O)NC[C@H](O)c1ccccc1)[C@]1(C(=O)Nc3ccc(C#CC4(O)CCCCCC4)cc31)[C@H]2c1ccccc1OCCO | 1.51 | -0.26 | -0.313 | -1.11 (inactive) | 1.17 | 1.16 | -0.028 | 0.948 | 0.178 | 0.048 |
| Cc1ccc(S[C@]2(C(=O)NCCCN(C)C)CC(=O)N(C(C)C)[C@@H]2c2ccc(CO)cc2I)cc1 | 1.37 | 0.17 | 0.789 | -1.44 (inactive) | -0.238 | -0.627 | -0.228 | -0.137 | -0.827 | 1.1 |
| O=C1O[C@@H](c2ccccc2)[C@@H](c2ccccc2)N2[C@@H](c3ccc(O)cc3)[C@]3(C(=O)Nc4ccc(C#CCCO)cc43)[C@@H](C(=O)N3CCCCCCC3)[C@H]12 | 1.83 | 1.7 | 1.07 | 0.62 (inactive) | 0.837 | 0.78 | 0.201 | 1.43 | 0.843 | 1.67 |
| CCCC[C@@H]1C[C@H]1[C@@H](NC(=O)c1ccccc1)c1ccc(-c2ccccc2)cc1 | -0.616 | -0.0102 | 0.754 | -3.53 (inactive) | 0.0096 | -0.372 | 0.0518 | 0.12 | 0.228 | 0.715 |
| C[n+]1ccc2ccc(O)cc2c1 | -0.0574 | -0.147 | -0.444 | 0.526 (inactive) | 1.07 | 0.534 | 1.19 | 1.45 | 1.31 | 1.53 |
| O=C(NCc1ccccc1)[C@@H]1c2ccccc2C(=O)N(C2CCCCC2)[C@H]1c1ccc(CO)cc1 | 0.88 | -0.709 | 0.0028 | 0.365 (inactive) | 0.686 | 0.0662 | -0.241 | 0.707 | -0.327 | -0.224 |
| CN1C(=O)C2C(C1=O)C1C=C(c3ccc(CO)cc3)C2C(C2CC2)N1Cc1sc2ccccc2c1Cl (stereo not given) | 0.924 | -0.197 | 0.82 | 0.254 (inactive) | 1.25 | 1.33 | 0.291 | 0.989 | 0.473 | 0.74 |
| O=C(NCC(O)CO)[C@@]1(Cc2ccccc2)COC(c2ccc(OCCCO)cc2)=N1 (stereo not given in full) | -0.509 | 0.549 | 0.536 | 0.138 (inactive) | -0.309 | -0.546 | -0.198 | -1.21 | -0.92 | 0.656 |
| COc1c(C)cc(-c2cc3c(c(-c4ccccc4)n2)[Si](C(C)C)(C(C)C)O[C@H]3c2ccccc2)cc1C | -0.14 | -0.16 | -0.327 | 0.139 (inactive) | 0.397 | 0.02 | 0.0111 | 0.168 | 0.211 | 0.0244 |
| CC1(C)C(=O)C(c2ccccc2)=C2CN3C(=O)N(CCc4ccccc4)C(=O)C3(Cc3ccccc3)C=C21 (stereo not given) | 0.155 | 1.06 | 1.12 | 0.917 (inactive) | 0.363 | 0.182 | -0.0726 | 0.949 | -1.03 | 1.09 |
| O=C(NCC(F)(F)F)[C@@H]1c2ccccc2C(=O)N(Cc2ccccc2)[C@H]1c1ccc(CO)cc1 | 1.68 | 0.443 | 1.05 | 0.999 (inactive) | -0.308 | -0.409 | -1.31 | -1.12 | -1.46 | -0.296 |
| COC(=O)[C@@]1(Cc2ccc(F)cc2)[C@H]2c3cc(C(=O)N4CCCC4)n(Cc4ccc(Cl)c(C(F)(F)F)c4)c3C[C@H]2CN1C(=O)c1ccccc1 | 1.11 | 2.11 | 1.58 | -0.767 (inactive) | 0.879 | 0.864 | 0.477 | 1.18 | -0.652 | 0.864 |
| O=[N+]([O-])c1ccc(C[n+]2ccc(CCCO)cc2)o1 | 0.513 | 0.762 | 0.805 | 0.115 (inactive) | 1.54 | 0.634 | 0.396 | 1.13 | 1.08 | 0.918 |
| C=C(COC)C(=O)CC[C@H](OC(=O)c1cccnc1)c1ccccc1OCCO | 1.25 | 0.224 | 0.561 | 0.193 (inactive) | 1.12 | 0.844 | 0.471 | 1.27 | 0.559 | 1.22 |
